Consider 28 compounds from PubChem BioAssay AID1822 (The Scripps Research Institute Molecular Screening Center, 2009).

Structures are written as SMILES. The whole screen tested about 290,000 compounds, of which about 3,500 (1.2%) were called active. This is one part of a sample in which actives are shown more often than they occur. Unmarked numbers belong to inactive results.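 The calls were made as follows: active = inhibition above the campaign mean inhibition over all tested compounds plus 3 SD (cut at about 28% in these data); inactive = the rest.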

For this assay, the system named is M18 aspartyl aminopeptidase (Plasmodium falciparum 3D7). In words: inhibition of P. falciparum M18 aminopeptidase – biochemical, QFRET, recombinant enzyme, primary screen (AID 1822).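 Also: 0% = plate median of test compound wells and 100% = 2 mM ZnCl2.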 Particulars: recombinant PfM18AAP, H-Glu-NHMec fluorogenic cleavage; at 7.35 µM; hits give high values.
As for `CC(=O)N1c2ccc(S(=O)(=O)N3CCC(C(=O)N4CCN(c5ccccc5)CC4)CC3)cc2CC1C` (stereo not drawn), the inhibition was 5.96%.

`C=CCN(C(=O)Nc1ccc2oc(C)nc2c1)c1ccccc1`: the inhibition is 13%.

Turning to `O=C(CCc1nnc2ccc(NCc3ccco3)nn12)Nc1cc(F)ccc1F`, the inhibition was 26%.

On to `Cc1ccc2occ(/C=N/NC(=O)c3ccccc3C)c(=O)c2c1`, for which the inhibition was 6.11%.

As to `O=C(COC(=O)c1ccc(N2CCCC2=O)cc1)c1ccc(OC(F)F)cc1`, the inhibition is 0.74%.

In the case of `COc1ccccc1CNS(=O)(=O)CC12CCC(CC1=O)C2(C)C` (stereo not drawn), the inhibition is 6.59%.

In the case of `CCCn1c2ccccc2c2cnn(CC(=O)NCCCN3CCCCC3CC)c(=O)c21` (stereo not drawn), the inhibition was 2.69%.

On to `O=C(CSC1=Nc2ccccc2C2=NC(CC(=O)NCc3ccco3)C(=O)N12)NCc1ccco1` (stereo not drawn), for which the inhibition is 7.17%.

For `Cc1nc2ccccc2n1CC(=O)N/N=C/c1cccnc1`, the inhibition is 0.09%.

With `CN(C)c1ccc(N/C=C/C(=O)C(F)(F)F)cc1`, the inhibition was 29.1% (active).

As to `OC(c1ccc(Cl)cc1)C(CN1CCOCC1)c1ccccc1` (stereo not drawn), the inhibition is 1.27%.

Regarding `Cc1ccc(-c2noc(CN3CCN(Cc4ccccc4)CC3)n2)cc1`, the inhibition was -2.79%.

Regarding `Cc1cccc(NC(=O)N2CCCCCC2)c1C`, the inhibition is -13.5%.

For the compound `CC(C)Cn1c(N2CCN(C(=O)/C=C/c3ccccc3)CC2)nc2ccccc21`, the inhibition is 2%.

For `Cc1ccc(CNC(=O)C(=O)c2cn(CC(=O)N3CCCC3)c3ccccc23)cc1`, the inhibition was 2.97%.

As to `COc1ccc(N2CCN(C(=O)Cn3cnc4sc(C)c(S(=O)(=O)N5CCOCC5)c4c3=O)CC2)cc1`, the inhibition was 2.52%.

In the case of `CC1CCN(C(=O)c2ccc(CSc3ccc(Cl)cc3)cc2)CC1`, the inhibition was -3.98%.

`CC(=O)NS(=O)(=O)c1ccc2c(c1)Cc1cc(S(=O)(=O)NC(C)=O)ccc1-2`: the inhibition is 10.3%.

For the compound `Cn1c(=O)c([N+](=O)[O-])c(Oc2ccccc2)c2ccccc21`, the inhibition was 24%.

For `Cc1ccc(C)c(NC(=O)NNC(=O)c2ccc3ccccc3c2O)c1`, the inhibition was 41% (active).

As for `O=C(Nn1cnnc1)c1cc(Cl)ccc1Cl`, the inhibition is 54.6% (active).

As for `Oc1ccc(N=Cc2c(O)ccc3ccccc23)cc1`, the inhibition is 28.4% (active).

For the compound `NC(=O)c1c(NC(=O)CSc2nnc(-c3ccco3)n2N)sc2c1CCCC2`, the inhibition was 34.4% (active).

As to `O=C(NCc1cccnc1)C12CC3CC(CC(C3)C1)C2`, the inhibition is -7.72%.

In the case of `CN(C)CCCN(C(=O)COc1ccccc1)c1nc2c(Cl)cccc2s1`, the inhibition was -2.07%.

Turning to `Cc1cc2oc(=O)cc(CN(C)Cc3ccc(OC(F)F)cc3)c2cc1Cl`, the inhibition is -5.26%.

With `O=C(CSc1nc2ccc([N+](=O)[O-])cc2[nH]1)c1ccc(Cl)cc1`, the inhibition was 3.49%.

`O=S(=O)(c1ccc(-c2ccno2)s1)N1CCCCC1`: the inhibition is 11%.
